In PubChem BioAssay (Tox21):
Values joined by “and” are separate entries in the source; they are usually repeats but may differ in a detail not shown here. Equal entries are not always repeated. Unmarked numbers belong to inactive results. Results filed as inconclusive are left out. Where a call stands in place of a potency, no number is given. Active and inactive are the calls of the source. Unless noted, calls come from the whole dose curve; as a rule, active = well fitted curve in the direction sought with a large enough effect in the repeat runs; inconclusive = weak or mixed curves; inactive = no such curve, though single readings can be large; an effect the other way counts as inactive or inconclusive.

Experiments:
[1] = Caspase-3/7 induction in HepG2 cells by small molecules, qHTS assay (AID 1346978); note: nearly all actives have a fitted effect of over 15% in size; note: potency is the fitted concentration of half-maximal effect
Outline: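 Wild-type HepG2 cells, 2,000/well, settled 5 hr at 37 C and 5% CO2, then compound-treated for 17 hr; caspase-3/7 activity read by luminescent Caspase-Glo 3/7 after 30 min at room temperature.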

[2] = Caspase-3/7 induction in CHO-K1 cells by small molecules, qHTS cell viability counter screen (AID 1346979); note: nearly all actives have a fitted effect of over 35% in size; note: potency is the fitted concentration of half-maximal effect
Outline: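 In the same wells as the caspase read, viability of compound-treated wild-type CHO-K1 cells was assessed using CellTiter-Fluor, added after 16hr at 37C and measured by fluorescence following 1hr further incubation.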

[3] = Caspase-3/7 induction in CHO-K1 cells by small molecules, qHTS assay (AID 1346980); note: nearly all actives have a fitted effect of over 15% in size; note: potency is the fitted concentration of half-maximal effect
Outline: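 Wild-type CHO-K1 cells exposed to compounds for 17hr at 37 C, 5% CO2. Caspase-3/7 activity then measured by Caspase-Glo 3/7 luminescence after 30min at room temperature.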

[4] = Caspase-3/7 induction in HepG2 cells by small molecules, qHTS cell viability counter screen (AID 1346981); note: nearly all actives have a fitted effect of over 30% in size; note: potency is the fitted concentration of half-maximal effect
Outline: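 Wild-type HepG2 cells, 2,000/well, settled 5 hr at 37 C, 5% CO2 before compound addition. Viability read by CellTiter-Fluor fluorescence, reagent added after 16 hr compound exposure, then 1 hr at 37C, in the same wells as the caspase read.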

[5] = molecular target: Nuclear receptor subfamily 1 group I member 2 (Homo sapiens) (UniProt O75469); assay: Human pregnane X receptor (PXR) small molecule agonists, qHTS assay (AID 1346982); note: nearly all actives have a fitted effect of over 35% in size; note: potency is the fitted concentration of half-maximal effect
Nuclear receptor subfamily 1 group I member 2 (Homo sapiens), sequence (O75469 whole entry, looked up): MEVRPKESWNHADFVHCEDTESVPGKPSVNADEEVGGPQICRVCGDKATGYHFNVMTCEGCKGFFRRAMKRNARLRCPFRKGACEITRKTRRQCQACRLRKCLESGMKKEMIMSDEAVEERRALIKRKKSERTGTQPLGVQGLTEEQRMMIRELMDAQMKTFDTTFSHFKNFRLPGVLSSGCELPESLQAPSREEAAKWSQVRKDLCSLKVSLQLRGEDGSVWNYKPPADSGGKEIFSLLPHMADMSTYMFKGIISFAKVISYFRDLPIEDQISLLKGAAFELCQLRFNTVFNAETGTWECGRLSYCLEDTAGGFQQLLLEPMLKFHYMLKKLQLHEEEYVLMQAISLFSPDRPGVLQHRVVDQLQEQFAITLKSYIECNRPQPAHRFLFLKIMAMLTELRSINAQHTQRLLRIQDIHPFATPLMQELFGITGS
Outline: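 PXR-Luc HepG2 reporter cells (CYP3A4-driven luciferase) in 5% charcoal-stripped FBS medium, plated 5 h before compound addition, then treated 24 h at 37C. Luciferase read by ONE-Glo luminescence after 30 min at room temperature.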

[6] = molecular target: Acetylcholinesterase (Homo sapiens) (UniProt P22303); assay: Acetylcholinesterase (AChE) small molecule antagonists: colormetric cell-based qHTS assay (AID 1347395; calls by dose curve; note: nearly all actives have a fitted effect of over 30% in size; note: potency is the fitted concentration of half-maximal effect)
Acetylcholinesterase (Homo sapiens), sequence (P22303 whole entry, looked up): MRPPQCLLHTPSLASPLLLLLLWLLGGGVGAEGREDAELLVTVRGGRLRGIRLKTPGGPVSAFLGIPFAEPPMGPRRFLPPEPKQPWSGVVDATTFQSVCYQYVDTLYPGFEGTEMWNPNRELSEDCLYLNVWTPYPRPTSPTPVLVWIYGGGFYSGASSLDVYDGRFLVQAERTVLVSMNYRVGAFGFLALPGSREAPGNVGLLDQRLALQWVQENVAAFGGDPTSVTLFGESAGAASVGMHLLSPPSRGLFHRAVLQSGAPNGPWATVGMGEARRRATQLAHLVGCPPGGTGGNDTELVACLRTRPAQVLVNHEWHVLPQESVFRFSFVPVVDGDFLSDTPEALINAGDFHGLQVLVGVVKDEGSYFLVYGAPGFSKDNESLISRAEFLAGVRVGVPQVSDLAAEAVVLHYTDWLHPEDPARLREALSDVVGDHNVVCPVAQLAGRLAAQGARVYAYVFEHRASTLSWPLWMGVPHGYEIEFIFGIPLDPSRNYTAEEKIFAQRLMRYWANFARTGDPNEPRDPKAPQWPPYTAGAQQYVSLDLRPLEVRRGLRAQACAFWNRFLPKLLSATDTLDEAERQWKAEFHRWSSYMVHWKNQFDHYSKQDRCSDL
Outline: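 Endogenous AChE of human neuroblastoma SH-SY5Y cells was measured with an Ellman-type DTNB/acetylthiocholine mix. Compound pretreatment lasted 30 min at 37 C; substrate reaction ran 90 min at 37 C.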

[7] = molecular target: Acetylcholinesterase (Homo sapiens) (UniProt P22303); assay: Acetylcholinesterase (AChE) small molecule antagonists: enzyme-based qHTS assay (AID 1347397; calls by dose curve; note: nearly all actives have a fitted effect of over 55% in size; note: potency is the fitted concentration of half-maximal effect); details: Potency: AChE enzyme activity inhibition
Outline: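 Recombinant human AChE (50 mU/mL) preincubated with compound 30 min at room temperature; acetylthiocholine plus DTNB then added, and thiocholine formation read colorimetrically after 10 min at room temperature. DMSO served as vehicle control.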

[8] = molecular target: Nuclear receptor subfamily 1 group I member 2 (Rattus norvegicus) (UniProt Q9R1A7); assay: Rat pregnane X receptor (rPXR) activation by small molecules, qHTS assay (AID 1346983); details: rPXR luciferase reporter cells, One-Glo luminescence, 24 h; max activation: hits give high values; note: nearly all actives have a fitted effect of over 20% in size
Nuclear receptor subfamily 1 group I member 2 (Rattus norvegicus), sequence (Q9R1A7 whole entry, looked up): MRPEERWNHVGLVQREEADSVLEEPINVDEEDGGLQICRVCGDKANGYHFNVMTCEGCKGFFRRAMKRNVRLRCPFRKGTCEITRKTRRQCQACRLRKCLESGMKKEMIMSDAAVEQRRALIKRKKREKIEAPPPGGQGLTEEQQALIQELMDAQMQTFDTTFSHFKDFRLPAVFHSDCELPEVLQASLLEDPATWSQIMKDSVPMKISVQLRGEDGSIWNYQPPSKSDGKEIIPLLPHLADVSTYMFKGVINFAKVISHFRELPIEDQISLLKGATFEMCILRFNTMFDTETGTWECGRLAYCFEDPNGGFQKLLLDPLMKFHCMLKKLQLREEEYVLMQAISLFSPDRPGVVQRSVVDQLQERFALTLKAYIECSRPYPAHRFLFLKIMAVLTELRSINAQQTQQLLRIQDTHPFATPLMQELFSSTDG
Outline: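 Cell-based rPXR activation assay: rPXR cells, 2,000 per well, rested 5hr at 37 C, then exposed to compounds in DMSO for 24 hr at 37 C. Luciferase activity read by One-Glo luminescence after 30 min at room temperature.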

[9] = molecular target: Nuclear receptor subfamily 1 group I member 2 (Homo sapiens) (UniProt O75469); assay: CYP3A4 induction through human pregnane X receptor (PXR) by small molecules, qHTS assay (AID 1346984); note: nearly all actives have a fitted effect of over 40% in size
Outline: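 DPX-2 HepG2 cells carrying a PXR response element and CYP3A4-promoter luciferase construct, treated with compounds 24 hr at 37C. Then P450-Glo CYP3A4 Luciferin-IPA substrate (3uM final) for 3 hr at 37C, One-Glo added, luminescence read.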

[10] = molecular target: Nuclear receptor subfamily 1 group I member 2 (Homo sapiens) (UniProt O75469); assay: Human pregnane X receptor (PXR) activation by small molecules, qHTS assay (AID 1346985); note: nearly all actives have a fitted effect of over 40% in size; note: potency is the fitted concentration of half-maximal effect
Outline: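 DPX-2 cells (HepG2 co-transfected with a PXR response element and a CYP3A4-promoter luciferase construct) were seeded at 2,000 per well, rested 5 hr at 37C, then exposed to DMSO-dissolved compounds for 24 hr. Activation was read as luciferase luminescence.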

SMILES | Potency [1] | Potency [2] | Potency [3] | Potency [4] | Potency [5] | Potency [6] | Potency [7] | max activation [8] | Potency [9] | activity, negative = inhibition [6] | activity change, negative = inhibition [7] | Potency [10]
ClC(Cl)=C(c1ccc(Cl)cc1)c1ccc(Cl)cc1 | inactive | inactive | inactive | inactive | 62.6 µM (active) and 48.6 µM (active) | inactive | inactive |  |  |  |  | 
O=C(NC(=O)c1c(F)cccc1F)Nc1cc(Cl)c(OC(F)(F)C(F)F)c(Cl)c1 | inactive | inactive | inactive | inactive | inactive | inactive | inactive |  |  |  |  | 
CCOP(=S)(OCC)SCS(=O)(=O)CC | inactive | inactive | inactive | inactive | inactive | 1.59 µM (active) | 7.1 µM (active) |  |  |  |  | 
CCOP(=S)(OCC)SCCS(=O)(=O)CC | inactive | inactive | inactive | inactive | inactive | 35.6 µM (active) | 71 µM (active) |  |  |  |  | 
Cc1ccc(CCl)cc1 | inactive | inactive | inactive | inactive | inactive | inactive | inactive |  |  |  |  | 
Clc1ccc(CSC(Cn2ccnc2)c2ccc(Cl)cc2Cl)cc1 (centres undefined) | inactive | 18.8 µM (active) | inactive |  | 9.44 µM (active) | inactive |  | 11.4% | inactive |  |  | 
CCCN(CCC)c1c([N+](=O)[O-])cc(S(N)(=O)=O)cc1[N+](=O)[O-] | 57.2 µM (active) | 50.1 µM (active) | 58.8 µM (active) | 57.7 µM (active) | 3.67 µM (active) |  | inactive |  |  |  |  | 
BrC(Br)Br | inactive | inactive | inactive | inactive | inactive | inactive | inactive |  |  |  |  | 
CC(C)(COCC1CO1)COCC1CO1 (centres undefined) | inactive | inactive | inactive |  | inactive | inactive | inactive |  |  |  |  | 
c1ccc2c(c1)OCC(C1=NCCN1)O2 (centres undefined) | inactive | 23.7 µM (active) | inactive |  | 11.9 µM (active) | inactive | inactive |  |  |  |  | 
C[C@@H]1CC[C@@]2(OC1)O[C@H]1[C@@H](O)[C@H]3[C@@H]4CC[C@H]5C[C@@H](O[C@@H]6O[C@H](CO)[C@H](O[C@@H]7O[C@H](CO)[C@@H](O)[C@H](O[C@@H]8OC[C@@H](O)[C@H](O)[C@H]8O)[C@H]7O[C@@H]7O[C@H](CO)[C@@H](O)[C@H](O[C@@H]8O[C@H](CO)[C@@H](O)[C@H](O)[C@H]8O)[C@H]7O)[C@H](O)[C@H]6O)[C@H](O)C[C@]5(C)[C@H]4CC[C@]3(C)[C@H]1[C@@H]2C | inactive | 4.59 µM (active) | inactive | 36.5 µM (active) | inactive | inactive | inactive |  |  |  |  | 
[Cl][Sn]([c]1ccccc1)([c]1ccccc1)[c]1ccccc1 | 1.46 µM (active) | 0.326 µM (active) | 0.326 µM (active) | 5.8 µM (active) |  |  |  |  |  | 1.75% [at 23.6 µM] | 0% [at 23.6 µM] | 
c1ccc(Nc2ccc3ccccc3c2)cc1 | inactive | 54.5 µM (active) | inactive |  | 30.5 µM (active) and 21.7 µM (active) | inactive | inactive |  |  |  |  | 
CCOP(=S)(OCC)SCS(=O)(=O)C(C)(C)C | inactive | inactive | inactive |  | 9.69 µM (active) | 63.3 µM (active) |  |  |  |  |  | 
C[C@@H]1O[C@@H](O[C@H]2C[C@@H](O)[C@]3(CO)[C@H]4[C@H](O)C[C@]5(C)[C@@H](C6=CC(=O)OC6)CC[C@]5(O)[C@@H]4CC[C@]3(O)C2)[C@H](O)[C@H](O)[C@H]1O | inactive | inactive | inactive |  | inactive | inactive | inactive | 0.399% and -3.08% |  |  |  | inactive
Clc1ccc(CCC(Cn2ccnc2)Sc2c(Cl)cccc2Cl)cc1 (centres undefined) | inactive | 11.9 µM (active) | inactive |  | 4.22 µM (active) | inactive |  |  | inactive |  |  | 4.47 µM (active)
C=CCOC(N)=O | inactive | inactive | inactive | inactive | inactive | inactive | inactive |  |  |  |  | 
O=[N+]([O-])c1ccc2ccc3cccc4ccc1c2c34 | inactive | 43.2 µM (active) | inactive | 27.3 µM (active) | 21.7 µM (active) | inactive | inactive |  |  |  |  | 
CCCN(CC)CC1COC2(CCC(C(C)(C)C)CC2)O1 (centres undefined) | inactive | inactive | inactive |  | inactive | inactive | inactive |  |  |  |  | 
CC1(C)CN=C(NN=C(/C=C/c2ccc(C(F)(F)F)cc2)/C=C/c2ccc(C(F)(F)F)cc2)NC1 | 12.2 µM (active) | 8.63 µM (active) | inactive | 19.3 µM (active) |  | inactive | inactive |  |  |  |  | 
CC1(C)C(/C=C(\Cl)C(F)(F)F)C1C(=O)OC(C#N)c1cccc(Oc2ccccc2)c1 (centres undefined) | inactive | inactive | inactive | inactive | 1.96 µM (active) | inactive | inactive |  |  |  |  | 
Nc1ccc([N+](=O)[O-])cc1Cl | inactive | 61.1 µM (active) | inactive |  | inactive | inactive | inactive |  |  |  |  | 
[Cl][Sb]([Cl])[Cl] | inactive | 54.5 µM (active) | inactive |  | 27.3 µM (active) | inactive | inactive |  |  |  |  | 
CCOC(=O)OC1=C(c2cc(C)ccc2C)C(=O)NC12CCC(OC)CC2 (centres undefined) | inactive | inactive | inactive | inactive |  | inactive | inactive |  |  |  |  | 
CC(Cl)CN(C)C (centres undefined) | inactive | inactive | inactive | inactive | inactive | inactive | inactive |  |  |  |  | 
